Results published in publication PMC5540273 (PLoS ONE, 2017).

Test system: T1, BIKE
T1 construct: gene BMP2K
Conditions: concentration: 1 μM, replicates: in singlicate; n = 1
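Note: KINOMEscan kinase panel screen.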

SMILES | %Inh
COc1cc(Nc2nccc(N3CCC(NS(=O)(=O)c4ccc(NC(C)=O)cc4)CC3)n2)cc(OC)c1OC [GSK1379825] | 75%
Cc1cc(-c2ccnc(Nc3cccc(C#N)c3)n2)cc(C)c1O [GSK1440913] | 99.5%
Cc1ccc(C)c(NC(=O)Nc2ccc(C)c(-c3ccc(C(=O)Nc4ccncc4)cc3)c2)c1 [GSK1398473] | 13%
CN(C)CCNS(=O)(=O)c1ccc(-c2ccnc3[nH]ccc23)cc1 [GSK977620] | 82%
O=C(Nc1n[nH]c2nc(-c3cccc(O)c3)ccc12)C1CC1 [SB-711805] | 34%
COc1cccc(C2=C(Nc3cccc(O)c3)C(=O)NC2=O)c1 [SB-390771] | 0%
CSc1ccc(NC2=C(c3ccc(Cl)cc3)C(=O)NC2=O)cc1 [SB-317658] | 0%
Cc1ccc(O)cc1Nc1ccnc2cc(-c3ccc(CN4CCCCC4)o3)ccc12 [GW557777] | 4%
Fc1cc(Cl)ccc1Nc1ccnc2cc(-c3ccc(CN4CCOCC4)o3)ccc12 [GW560109] | 21%
COC(=O)Nc1nc2ccc(Oc3ccc(NC(=O)Nc4cc(C(F)(F)F)ccc4F)cc3)cc2[nH]1.Cl [GW654607] | 10%
CN(c1ccc(NC(=O)N2CCN(CCCN3CCOCC3)CC2)cc1)c1ccnc(Nc2ccc(CS(C)(=O)=O)cc2)n1.Cl [GW830899] | 86%
CCn1c(-c2nonc2N)nc2c(-c3ccccc3)ncc(OCCCN)c21.O=C(O)C(F)(F)F.O=C(O)C(F)(F)F [GSK260205] | 8%
COc1cc(Nc2nccc(N3CCC(NC(=O)Nc4ccc5c(c4)OCO5)C3)n2)cc(OC)c1OC (stereo not drawn) [GSK1379766] | 74%
Cc1ccc(NC(=O)c2ccnc(N3CCCCC3)c2)cc1-c1ccc(C(=O)NCC2CC2)cc1 [GW775610] | 10%
COC(=O)Nc1nc2ccc(Oc3ccc(CC(=O)Nc4cc(C(F)(F)F)ccc4F)cc3)cc2[nH]1 [GW680903] | 3%
COc1ccc(NC(=O)c2ccoc2)cc1-c1ccc(C(=O)NCC2CC2)cc1 [GW810437] | 0%
Cc1cccc(Nc2nc(NCCN)ncc2C(N)=O)c1 [GSK1292139] | 77%

SMILES | %Inh
Cl.N#CCc1ccc(Nc2nccc(Nc3ccc(Oc4ccccc4)cc3)n2)cc1 [GW639905] | 26%
Fc1cc(Cl)ccc1Nc1ccnc2cc(-c3ccc(CN4CCSCC4)o3)ccc12 [GW560106] | 4%
NCCC(NC(=O)c1cc(Br)c(-c2ccnc3[nH]ccc23)s1)c1ccccc1.O=C(O)C(F)(F)F.O=C(O)C(F)(F)F (stereo not drawn) [GSK1307810] | 100%
O=C(O)C(F)(F)F.O=c1[nH]ccc2nc(N[C@@H]3CCNC3)nc(Nc3ccc4c(c3)S(=O)(=O)CC4)c12 [GSK2181306] | 98.8%
Cc1ccccc1CC(=O)N1CCc2cc(-c3cn(C)c4ncnc(N)c34)ccc21 [GSK2603346] | 82%
CCNC(=O)/C=C/c1n[nH]c2cc(Sc3ccccc3C(=O)NC)ccc12 | 48%
Nc1ncc(-c2ccc3nccc(-c4ccncc4)c3c2)cc1S(=O)(=O)N1CCCCC1 [GSK1693850] | 14%
CS(=O)(=O)c1cccc(CNc2nc(Nc3ccc4c(c3)CCC(=O)N4)ncc2C(F)(F)F)c1 | 82%
COc1ccc(C)c(Nc2ccnc(Nc3ccc(-c4cnc[nH]4)cc3)n2)c1.Cl [GW784041] | 37%
O=C(O)C(F)(F)F.O=c1[nH]ccc2nc(N[C@@H]3CCNC3)nc(Nc3cc(Cl)cc(Cl)c3)c12 [GSK2188764] | 97.6%
Cl.Cl.NC(CNC(=O)c1cc(Br)c(-c2ccnc3[nH]ccc23)s1)c1ccccc1 (stereo not drawn) [GSK1322949] | 100%
COC(=O)Nc1nc2cc(Oc3ccc(NC(=O)Nc4cccc(SC)c4)cc3)ccc2[nH]1.Cl [GW697999] | 6%
CCOc1nccc(-c2c(-c3ccc(F)cc3)ncn2C2CCNCC2)n1 [SB-249175] | 0%
Cl.Cl.NCC(NC(=O)c1cc(-c2cccnc2)c(-c2ccnc3[nH]ccc23)s1)c1ccccc1 (stereo not drawn) [GSK1323434] | 63%
Nc1ncnc2scc(-c3ccc(NC(=O)Cc4cc(F)ccc4F)cc3)c12.O=C(O)C(F)(F)F [SB-731254-M] | 7%
Cn1cc(-c2ccc3c(c2)CCN3C(=O)Cc2cc(F)cc(C(F)(F)F)c2)c2c(N)ncnc21 [GSK2635225] | 23%
